BaF3 tox – parental Ba/F3 viability inhibition as JAK2V617F counter-screen; CellTiter-Glo ATP luminescence; inhibition, % at 5.6 µM; actives 1.1% (n = 220,000);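 active = inhibition above a per-campaign cutoff, the mean inhibition of all tested compounds plus 3 SD, cut at about 27% in these data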
Ba/F3 V617F tox – reduce viability of Ba/F3 cells dependent on JAK2V617F | Ba/F3 EpoR-JAK2V617F viability, ATP luminescence | inhibition, % at 5.6 µM | actives 1.1% (n = 220,000) | AID 1446;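 active = inhibition above the campaign mean plus 3 SD over all tested compounds, cut at about 24% in these data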;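 note: cytokine-independent growth of Ba/F3 cells driven by EpoR plus mutant JAK2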
IEC-6 tox – kills IEC-6 intestinal cells in KLF5 counter-screen. inhibition, % at 5 µM. IEC-6 cytotoxicity, luminescence viability. AID 1825. actives 0.78% (n = 290,000); in the data active = inhibition above about 22%
APP transl inh – APP translation inhibition. SH-SY5Y APP 5'UTR-luciferase reporter, luminescence. inhibition, % at 2 µM. actives 0.82% (n = 190,000);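 active = inhibition above a set limit, derived from the sample mean plus 3 SD, cut at about 45% in these data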
KLF5 inh – inhibitors of KLF5 expression. DLD-1 KLF5 promoter-luciferase reporter, luminescence. inhibition, % at 5 µM. actives 0.23% (n = 290,000). AID 1700;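 active = inhibition above a per-plate limit of that plate's mean compound inhibition plus 3 SD, cut at about 60% in these data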;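 note: higher means less KLF5 promoter-driven luciferase light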
Numbers stand for hits; 0 = inactive; - = not tested or not shown. A selection: hits, their analogues and other compounds. The true share with any hit is near 1.9%.

SMILES	BaF3 tox	Ba/F3 V617F tox	IEC-6 tox	APP transl inh	KLF5 inh
CC(C)C(NC(=O)c1c(F)cccc1F)C(=O)NC1CC(C)(C)NC(C)(C)C1 (stereo unspecified)	-	-	0	-	0
C=CC[n+]1c(-c2ccc(C)cc2)csc1Nc1ccc(NC(C)=O)cc1	0	0	0	50	0
COc1ccc(N2C(=O)C(Cl)=C(Oc3cccc(OC)c3)C2=O)cc1	0	0	0	49	0
Cc1ccoc1C(=O)Nc1ccc(CC(=O)O)cc1	0	0	0	78.9	0
COc1cccc(CNC(=O)CC2Sc3ccccc3NC2=O)c1 (stereo unspecified)	59.0	0	0	0	0
c1ccc(N2CCN(c3nnnn3-c3ccccc3)CC2)cc1	0	0	0	48	0
Cc1ccc(NC2=C/C(=N\S(=O)(=O)c3cccs3)c3ccccc3C2=O)c(C)c1	32.6	56.1	0	0	0
COc1cc2c(cc1NC(=O)COc1ccc3ccccc3c1)oc1ccccc12	0	0	0	46	0
CCN(c1ccccc1)S(=O)(=O)c1ccc(OC)c(NC(=O)CNC)c1	30	0	0	0	0
COc1cc(/C=C2/SC(=S)N(Cc3ccccc3)C2=O)ccc1O	-	-	0	-	0
CCCCN1C2=NCCCN2c2ccccc21	0	0	0	0	0
COc1ccc(CCn2c(N)c(C(=O)NCc3ccco3)c3nc4ccccc4nc32)cc1OC	0	0	0	0	0
CCOc1cc(C2C3=C(CCCC3=O)N(C)C3=C2C(=O)CCC3)cc(Cl)c1O	57.5	57.9	0	0	0
COC(=O)c1ccccc1C(=O)N1CCCC(CNC(=O)c2ccc(F)cc2)C1 (stereo unspecified)	-	-	0	-	0
COc1cccc(CN2CCNC(=O)C2CC(=O)N(C)C2CCCCC2)c1 (stereo unspecified)	-	-	0	-	0
CO/N=C(/C)CCS(=O)(=O)c1ccccc1	0	0	0	0	0
CCn1c(=NC(=O)c2ccc(S(=O)(=O)N3CCOCC3)cc2)sc2cccc(OC)c21	42	35	0	0	0
CC1C=CCC2C(=O)N(c3cccc(C(=O)Nc4ccc(F)cc4)c3)C(=O)C12 (stereo unspecified)	-	-	0	-	0
CCCCCc1ccc(OCCOCCn2c[n+](C)c3ccccc32)c(CCCCC)c1	82	101	0	0	0
CCCCOc1ccc(C(=O)NCc2ccccn2)cc1	0	0	0	48	0
Cc1[nH]c2nc3ccccc3n2c(=O)c1CCC(C)C	-	-	0	-	0
CC(=O)Nc1ccc(OCCC[n+]2ccccc2)cc1	0	0	0	0	0
Clc1ccc(C[n+]2cc(-c3ccccc3)n3c2CCC3)cc1Cl	71	85	0	0	0
Cc1cc(C)c2c(=O)[nH]c(SCC(=O)N3CCCCC3)nc2n1	37	37	0	0	0
COc1ccc(Cl)cc1S(=O)(=O)NC(C)C(=O)NCc1cccnc1 (stereo unspecified)	-	-	0	-	0
SMILES	BaF3 tox	Ba/F3 V617F tox	IEC-6 tox	APP transl inh	KLF5 inh
CC(C)c1cc(C(=O)Nc2cc(Br)ccc2O)no1	29.1	27.3	0	0	0
Nc1nn(-c2ccccc2)c(N)c1N=Nc1ccc2c(c1)OCO2	64.4	77.6	57.9	0	0
CCc1nnc(SCC(=O)NCCC2=CCCCC2)nc1CC	-	-	0	-	0
O=C(Nc1ccc([N+](=O)[O-])cc1)C(=O)Nc1cccc(C(=O)O)c1	0	0	0	-	81
Nc1nc(Cl)cc(N2CCC(c3cc(-c4ccc(Cl)cc4)n[nH]3)CC2)n1	44.8	47.5	0	0	0
c1csc(CNc2ncnc3sccc23)c1	36.3	33.6	0	0	0
Cc1ccc2[nH]c(C)c(/C=C/c3cc[n+](C)cc3)c2c1	-	-	0	-	0
Cc1ccc(NC(=O)CNCCCN2CCOCC2)cc1S(=O)(=O)N1CCCCC1	0	0	0	-	0
Cn1nnnc1Sc1ncnc2scc(-c3ccc(F)cc3)c12	0	27	31	0	0
Cc1ccc(-c2nc(NCCCO)c3ccccc3n2)cc1	-	-	0	-	0
COc1cc(C(=O)NNC(=S)NCc2ccco2)cc(OC)c1OC	90	0	0	0	0
O=C(NCCOc1ccccc1)c1ccccc1Cl	-	-	0	-	0
CC(C)c1ccc(NC2CCCN(C(=O)CCN3CCCCO3)C2)cc1 (stereo unspecified)	-	-	0	-	0
Nc1ccc(N2CCCCCC2)cc1	59	43	0	0	0
COc1ccc2nc(NC(=O)CSc3nc(C)cc(=O)[nH]3)sc2c1	0	0	0	60	0
CCOc1cccc(-c2c(C(=O)N/N=C(\C)c3ccccn3)nnn2-c2nonc2N)c1	-	-	52	-	0

Bioassay records as filed in PubChem BioAssay.
